# Assay results published in PubChem BioAssay (NCATS).
# Records with an inconclusive call do not appear. A structure can be active in one record and inactive in another. Calls of active or inactive are those of the source. Calls come from the whole dose curve; as a rule, active = well fitted curve in the direction sought with a large enough effect; inconclusive = small, poorly fitted or top-dose-only effect, or another doubt; inactive = no such curve, though single readings can be large; an effect the other way counts as inactive or inconclusive.
# Assay: BET inhibitor-based combinations targeting novel dependencies in MECOM-rearranged (r) AML: MV-4-11 cell line (AID 2202233); note: nearly all actives have a fitted effect of over 45% in size
# Conditions: MV-4-11 AML viability, CellTiter-Glo luminescence, 48 h; series mostly up to 46 µM; viability, % of control: at the top concentration
# Procedure, shortened: (§1)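 Each compound is tested in an 11-point concentration series against 500 seeded cells/well for 48 hr. The luminescent viability signal is normalized to DMSO and blank wells, then reduced to AUC and a cell-line-centred Z-AUC.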
# Potency is the fitted concentration of half-maximal effect.
row,SMILES,Potency
1,Cc1ccc(NC(=O)Nc2nnc(Sc3ncnc4cc(OCCCN5CCOCC5)ccc34)s2)cc1,16.6 nM (active)
2,CN(CCO)C1CCN(c2ccc(Nc3ncc4c5ccnc(F)c5n(C5CCCC5)c4n3)nc2)CC1,129 nM (active)
3,COc1ccc(Oc2cc(NCCC(F)(F)F)c3ncc(-c4ccc(C(=O)NC5CC5)c(C)c4)n3n2)c(F)c1F,66.1 nM (active)
4,NS(=O)(=O)c1ccc(S(=O)(=O)Nc2cccc3c(Cl)c[nH]c23)cc1,590 nM (active)
5,CC1c2cccc(O)c2C(O)=C2C(=O)C3(O)C(O)=C(C(N)=O)C(=O)C(N(C)C)C3C(O)C21 (configuration not stated),26300 nM (active)

# Assay: BET inhibitor-based combinations targeting novel dependencies in MECOM-rearranged (r) AML: HNT-34 cell line (AID 2202234); note: nearly all actives have a fitted effect of over 35% in size;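 for viability (% of control): plate controls were vehicle wells for no effect and cell-free wells for full effect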
# Conditions: HNT-34 AML viability, CellTiter-Glo luminescence, 48 h; series mostly up to 46 µM; viability (% of control): at the top concentration
# Procedure, shortened: as §1
SMILES,viability (% of control),Potency
C[C@H](O)[C@@H]1C(=O)N2C(C(=O)O)=C(S[C@@H]3CN[C@H](CNS(N)(=O)=O)C3)[C@@H](C)[C@@H]12,110% (inactive),–
Nc1nccn2c(C3CCC(C(=O)O)CC3)nc(-c3cc4cccc(Cl)c4[nH]3)c12 (configuration not stated),–,1480 nM (active)
C=CCNC1=C2CC(C)CC(OC)C(O)C(C)/C=C(\C)C(OC(N)=O)C(OC)/C=C/C=C(\C)C(=O)NC(=CC1=O)C2=O (configuration not stated),–,3320 nM (active)
N=C1CCCN1Cc1[nH]c(=O)[nH]c(=O)c1Cl,104% (inactive),–
Cn1nccc1Nc1nccc(-c2cc3c(s2)C(C)(C)N(CCN2CCOCC2)C3=O)n1,–,6610 nM (active)
COc1ccc(-c2cc(C(O)C3CCCCN3)c3ccccc3n2)cc1 (configuration not stated),–,13200 nM (active)
C[C@H]1COCCN1c1cc(C2(S(=O)(=O)C3CC3)CC2)nc(-c2ccc(NC(=S)NCCO)cc2)n1,–,105 nM (active)
CNC(=O)Cn1cc(-c2ccc3c(c2)C(F)CC32NC(=O)N(CC(=O)N(Cc3ccc(F)cc3)[C@@H](C)C(F)(F)F)C2=O)cn1 (some centres not stated),–,74.2 nM (active)
CN(C)CCCN=c1c2ccccc2n(C)c2[nH]c(=O)n(C)c(=O)c12,–,23500 nM (active)
CC1(C)C(N(O)C(=O)Nc2ccc(Cl)cc2)N(c2ccc(Cl)cc2)C(=O)N1CC(=O)N/N=C/C=C/c1ccc([N+](=O)[O-])o1 (configuration not stated),–,13200 nM (active)
Cc1ccc(NC(=O)Nc2nnc(Sc3ncnc4cc(OCCCN5CCOCC5)ccc34)s2)cc1,–,14800 nM (active)
CN(CCO)C1CCN(c2ccc(Nc3ncc4c5ccnc(F)c5n(C5CCCC5)c4n3)nc2)CC1,–,1820 nM (active)
NS(=O)(=O)c1ccc(S(=O)(=O)Nc2cccc3c(Cl)c[nH]c23)cc1,–,1320 nM (active)

# Assay: BET inhibitor-based combinations targeting novel dependencies in MECOM-rearranged (r) AML: UCSD-AML1 cell line (AID 2202235); note: nearly all actives have a fitted effect of over 40% in size;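 for viability (% of control): plate controls were DMSO vehicle wells for no effect and blank wells for full effect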
# Conditions: UCSD-AML1 AML cells viability, CellTiter-Glo, 48 h; series mostly up to 46 µM; viability (% of control): at the top concentration
# Procedure, shortened: as §1
SMILES,viability (% of control),Potency
CN(Cc1ccccc1)C(=O)c1ccc(S(=O)(=O)Nc2ccccc2)cc1,105% (inactive),–
Nc1nccn2c(C3CCC(C(=O)O)CC3)nc(-c3cc4cccc(Cl)c4[nH]3)c12 (configuration not stated),–,1.05 µM (active)
C=CCNC1=C2CC(C)CC(OC)C(O)C(C)/C=C(\C)C(OC(N)=O)C(OC)/C=C/C=C(\C)C(=O)NC(=CC1=O)C2=O (configuration not stated),–,1.32 µM (active)
N=C1CCCN1Cc1[nH]c(=O)[nH]c(=O)c1Cl,110% (inactive),–
COc1ccc(-c2cc(C(O)C3CCCCN3)c3ccccc3n2)cc1 (configuration not stated),–,9.34 µM (active)
C[C@H]1COCCN1c1cc(C2(S(=O)(=O)C3CC3)CC2)nc(-c2ccc(NC(=S)NCCO)cc2)n1,–,0.0105 µM (active)
CNC(=O)Cn1cc(-c2ccc3c(c2)C(F)CC32NC(=O)N(CC(=O)N(Cc3ccc(F)cc3)[C@@H](C)C(F)(F)F)C2=O)cn1 (some centres not stated),–,118 nM (active) and inactive
CN(C)CCCN=c1c2ccccc2n(C)c2[nH]c(=O)n(C)c(=O)c12,–,26.3 µM (active)
NS(=O)(=O)c1ccc(S(=O)(=O)Nc2cccc3c(Cl)c[nH]c23)cc1,–,2.35 µM (active)

# Assay: BET inhibitor-based combinations targeting novel dependencies in MECOM-rearranged (r) AML: AML-191 cell line (AID 2202236; note: nearly all actives have a fitted effect of over 35% in size;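 for viability (% of control): plate controls were vehicle wells for no effect and wells without cells for full effect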)
# Conditions: AML-191 viability, CellTiter-Glo luminescence, 48 h; series mostly up to 46 µM; viability (% of control): at the top concentration
# Procedure, shortened: (§2)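 A 48 hr incubation preceded viability reading by CellTiter-Glo, with 15 min room-temperature development. Dose series had 11 points; normalization used DMSO and empty wells; AUC was computed and mean-centered per line as Z-AUC.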
SMILES,viability (% of control),Potency
C[C@H](O)[C@@H]1C(=O)N2C(C(=O)O)=C(S[C@@H]3CN[C@H](CNS(N)(=O)=O)C3)[C@@H](C)[C@@H]12,103% (inactive),–
CN(Cc1ccccc1)C(=O)c1ccc(S(=O)(=O)Nc2ccccc2)cc1,92.2% (inactive),–
N=C1CCCN1Cc1[nH]c(=O)[nH]c(=O)c1Cl,103% (inactive),–
COc1ccc(-c2cc(C(O)C3CCCCN3)c3ccccc3n2)cc1 (configuration not stated),–,14800 nM (active)
CNC(=O)Cn1cc(-c2ccc3c(c2)C(F)CC32NC(=O)N(CC(=O)N(Cc3ccc(F)cc3)[C@@H](C)C(F)(F)F)C2=O)cn1 (some centres not stated),82.1% (inactive),–
CN(C)CCCN=c1c2ccccc2n(C)c2[nH]c(=O)n(C)c(=O)c12,–,18600 nM (active)

# Assay: BET inhibitor-based combinations targeting novel dependencies in MECOM-rearranged (r) AML: AML-194 cell line (AID 2202237; note: nearly all actives have a fitted effect of over 40% in size;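 for viability (% of control): plate controls were vehicle wells for no effect and wells without cells for full effect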)
# Conditions: AML-194 (MECOM-r AML) viability, CellTiter-Glo, 48 h; series mostly up to 46 µM; viability (% of control): at the top concentration
# Procedure, shortened: as §2
SMILES,viability (% of control),Potency
C[C@H](O)[C@@H]1C(=O)N2C(C(=O)O)=C(S[C@@H]3CN[C@H](CNS(N)(=O)=O)C3)[C@@H](C)[C@@H]12,116% (inactive),–
CN(Cc1ccccc1)C(=O)c1ccc(S(=O)(=O)Nc2ccccc2)cc1,97.7% (inactive),–
COc1ccc(-c2cc(C(O)C3CCCCN3)c3ccccc3n2)cc1 (configuration not stated),–,11800 nM (active)
CNC(=O)Cn1cc(-c2ccc3c(c2)C(F)CC32NC(=O)N(CC(=O)N(Cc3ccc(F)cc3)[C@@H](C)C(F)(F)F)C2=O)cn1 (some centres not stated),96% (inactive),–
